Compound activity as filed in PubChem BioAssay.
An excerpt weighted towards active compounds, which were near 6.9% of everything screened.
IL1B secr inh: blocks inflammasome-driven IL-1 beta release; activity change, % at 57.5 µM; 360,000 tested, 4.7% active; AID 743279; THP-1 LPS/ATP IL-1B secretion, AlphaLISA, 16 h; active compounds read low; in the data active = activity change below about -50%; inconclusive = mostly about -30% to -49%; note: % is set by controls: 0 for no effect and ±100 for the full control effect
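THP-1 cells pretreated 1 hr with compounds (up to 57.5 uM final), then stimulated with LPS (250 ng/mL final) plus ATP (1.25 mM final); secreted IL-1B measured by AlphaLISA after 16 hr, decreased signal indicating inhibition.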
Vif-APOBEC3F blk: inhibitors of Vif-A3F interaction; HeLa A3F-eYFP + Vif (tagged APOBEC3F with the HIV-1 protein that degrades it), YFP fluorescence increase; AID 602313; Potency, µM (series often up to 46.1 µM), for the others: top-dose activity, negative = active; 390,000 tested, 0.2% active; note: potency is the fitted concentration of half-maximal effect; % of control where 0% means no effect; nearly all actives have a fitted effect of over 65% in size
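HeLa cells stably expressing Vif plus C-terminally eYFP-tagged A3F were seeded, incubated overnight at 37 deg C, dosed with compound, incubated overnight again at 37 deg C. Yellow fluorescence (Ex 488/Em 500-530) reported blocked Vif-mediated A3F-eYFP degradation.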
SW480 rereplic: DNA re-replication induction in SW480 cells. Potency, µM (highest dose often 46.1 µM), for inactives: at the highest dose re-replication activation, usual class: activators. SW480 DNA re-replication, Hoechst DNA content imaging, 48 h. 340,000 tested, 1.8% active; note: potency is the fitted concentration of half-maximal effect; % of control where 0% means no effect; nearly all actives have a fitted effect of over 55% in size
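SW480 cells exposed to compounds for 48 hr at 37 C, 5% CO2, then Hoechst-stained 40 min. Nuclear DNA content imaged by fluorescence scanning (405 nm excitation, 500-530 nm emission); re-replication scored as increased high-intensity nuclei.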
Giardia killer: Giardia lamblia killing. Giardia lamblia trophozoite viability. activity change, % at 7.66 µM, hits read low. 340,000 tested, 0.15% active; in the data active = activity change below about -80%; inconclusive = between about -30% and that limit;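 note: parasites exposed to compound for two days anaerobically before the ATP read; % is set by controls: 0 for no effect and ±100 for the full control effect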
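Each well holds 100 Giardia trophozoites and compound. After two days (48 hrs) at 37 deg C in anaerobic conditions, ATP is quantified by luminescence.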
MCF10A rerep: inducers of DNA re-replication in MCF 10A breast cells. MCF 10A DNA re-replication, Hoechst nuclear intensity, 48 h. Potency, µM (top dose mostly 46.1 µM), without a hit: at the highest dose activity, positive = re-replication, most hits filed as activators. 350,000 tested, 2.9% active. AID 624296; note: potency is the fitted concentration of half-maximal effect; % of control where 0% means no effect; nearly all actives have a fitted effect of over 50% in size
Vif-APOBEC3G blk: inhibitors of Vif-APOBEC3G interaction; HeLa A3G-eYFP + Vif (tagged APOBEC3G with the HIV-1 protein that degrades it), YFP fluorescence, overnight; Potency, µM (highest dose often 46.1 µM), for inactives: at the highest dose activity, negative = active, hits mostly inhibitors; 410,000 tested, 0.076% active; note: potency is the fitted concentration of half-maximal effect; % is set by controls: 0 for no effect and ±100 for the full control effect; nearly all actives have a fitted effect of over 60% in size
Target sequence (Q9HC16 whole entry, looked up): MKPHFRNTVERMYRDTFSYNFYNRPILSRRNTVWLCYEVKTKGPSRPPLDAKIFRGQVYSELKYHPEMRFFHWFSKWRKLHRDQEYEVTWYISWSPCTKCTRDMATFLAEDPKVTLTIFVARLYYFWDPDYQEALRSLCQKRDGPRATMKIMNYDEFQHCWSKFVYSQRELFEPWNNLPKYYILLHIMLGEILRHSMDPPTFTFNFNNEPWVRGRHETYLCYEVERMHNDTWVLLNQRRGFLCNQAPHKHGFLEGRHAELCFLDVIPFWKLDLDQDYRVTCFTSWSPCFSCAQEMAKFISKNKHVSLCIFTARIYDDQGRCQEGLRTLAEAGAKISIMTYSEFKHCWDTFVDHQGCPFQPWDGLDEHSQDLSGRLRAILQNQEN
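HeLa cells stably expressing Vif and C-terminally eYFP-tagged A3G, seeded overnight at 37 deg C, then exposed to compound by pintool overnight at 37 deg C. Rise in yellow fluorescence (Ex 488/Em 500-530, Acumen) marks blocked Vif-driven A3G degradation.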
Numbers without * were called inactive; ! = a repeat was not active. Unless noted, calls come from the whole dose curve; as a rule, active = well fitted curve in the direction sought with a large enough effect; inconclusive = small, poorly fitted or top-dose-only effect, or another doubt; inactive = no such curve, though single readings can be large; an effect the other way counts as inactive or inconclusive.

What do the screens show for `O=C(Nc1ccc(F)cc1)c1cccc(N2CCCS2(=O)=O)c1`?
Vif-APOBEC3F blk: 2%; Vif-APOBEC3G blk: 5%

Results for Fc1cccc2sc(Nc3nnc(-c4ccco4)o3)nc12 ?
IL1B secr inh: 30; Vif-APOBEC3F blk: 5%; SW480 rereplic: inconclusive; Giardia killer: -19; MCF10A rerep: 7.3µM*; Vif-APOBEC3G blk: inconclusive

What do the screens show for `Cc1ccccc1C(=O)Nc1ccc(OCc2cc(=O)n3ccccc3n2)cc1`?
Vif-APOBEC3F blk: 1%; Vif-APOBEC3G blk: -2%

What do the screens show for `COc1ccc(C(C#N)=Cc2ccccc2OC)cc1`?
IL1B secr inh: 26; Vif-APOBEC3F blk: -6%; Vif-APOBEC3G blk: -31%

What do the screens show for `CNC(=S)N1N=C(c2ccc(C)cc2)CC1c1cc(OC)ccc1OC` (centres undefined)?
IL1B secr inh: 0; Vif-APOBEC3F blk: -5%; SW480 rereplic: inconclusive; Giardia killer: -1; MCF10A rerep: inconclusive; Vif-APOBEC3G blk: inconclusive

What do the screens show for `Cc1c(C(C)C)c(=O)n(-c2ccc(S(=O)(=O)NCc3ccccc3)cc2)n1C`?
IL1B secr inh: 0; Vif-APOBEC3F blk: -7%; SW480 rereplic: -8%; Giardia killer: 1; MCF10A rerep: 26%; Vif-APOBEC3G blk: -3%

Results for COc1cccc2cc(C(=O)NCc3ccc(Cl)cc3)c(=O)oc12 ?
IL1B secr inh: 4; Vif-APOBEC3F blk: -5%; SW480 rereplic: 2%; Giardia killer: 11; MCF10A rerep: inconclusive; Vif-APOBEC3G blk: 3%

Results for CN1CCCC1CCNc1ccc2c(=O)c3ccccc3oc2c1 (centres undefined) ?
IL1B secr inh: -83*; Vif-APOBEC3F blk: 2%; SW480 rereplic: inconclusive; Giardia killer: -24; MCF10A rerep: 18µM*; Vif-APOBEC3G blk: 7%

What do the screens show for `CC(Cc1ccccc1)NC(=O)/C=C/c1ccc([N+](=O)[O-])cc1` (centres undefined)?
IL1B secr inh: -23; Vif-APOBEC3F blk: 9%; SW480 rereplic: 7%; Giardia killer: 4; MCF10A rerep: 0%; Vif-APOBEC3G blk: 4%

How did Cc1ccnc(NS(=O)(=O)c2cnc(Cl)c(Br)c2)c1 do in these assays?
IL1B secr inh: -92*; Vif-APOBEC3F blk: 2%; SW480 rereplic: 1%; Giardia killer: -15; MCF10A rerep: inconclusive; Vif-APOBEC3G blk: 0%

Results for Cc1ccc(CN2CCCn3nc(C(=O)NCc4ccc(N(C)C)cc4)cc3C2=O)cc1 ?
Vif-APOBEC3F blk: 5%; Vif-APOBEC3G blk: 4%

Results for O=[N+]([O-])c1nn(-c2ccc3c(c2)OCCO3)n(O)c1=NC1CCCCC1 ?
IL1B secr inh: -25; Vif-APOBEC3F blk: 1%; SW480 rereplic: inconclusive; Giardia killer: -84*; MCF10A rerep: 26%; Vif-APOBEC3G blk: 1%

What do the screens show for `CCN(C(=O)c1coc(=O)c(Br)c1)c1ccc2c(c1)OCO2`?
IL1B secr inh: -11; Vif-APOBEC3F blk: -8%; SW480 rereplic: inconclusive; Giardia killer: 14; MCF10A rerep: 13µM*; Vif-APOBEC3G blk: inconclusive

Results for C=C1C=C(C(F)F)n2ncc(C(=O)Nc3ccc(Br)cc3C(F)(F)F)c2N1 ?
Vif-APOBEC3G blk: -2%

Results for CCCc1nn2c(=O)cc(COC(=O)c3cccs3)nc2s1 ?
Vif-APOBEC3F blk: 4%; Vif-APOBEC3G blk: 1%

What do the screens show for `Cc1cccc(NC(=S)NNC(=O)c2cc3c(s2)CCC(C)C3)c1C` (centres undefined)?
IL1B secr inh: 55; Vif-APOBEC3F blk: -3%; SW480 rereplic: -4%; Giardia killer: -6; MCF10A rerep: 16µM*; Vif-APOBEC3G blk: 6%

Results for CCCCCCSc1ccc(-c2nc3cc(C)ccn3c2NC2CCCCC2)cc1 ?
IL1B secr inh: -70*!; Vif-APOBEC3F blk: inconclusive; SW480 rereplic: 10%; Giardia killer: 7; MCF10A rerep: 18µM*; Vif-APOBEC3G blk: -5%
